# Laboratory results as given in ChEMBL document CHEMBL1961873, “Compounds: GSK PKIS; Assays: Nanosyn kinase panel” (2012).
# Legend:
# [1] = molecular target: Sphingosine kinase 1 (Homo sapiens) (UniProt Q9NYA1); conditions: at 1 µM;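 further: mean SPHK1 inhibition value reported from the GSK PKIS kinase panel screen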
# [2] = molecular target: T1, Sphingosine kinase 2 (Homo sapiens) (UniProt Q9NRA0); conditions: at 0.1 µM
# T1 sequence (whole entry): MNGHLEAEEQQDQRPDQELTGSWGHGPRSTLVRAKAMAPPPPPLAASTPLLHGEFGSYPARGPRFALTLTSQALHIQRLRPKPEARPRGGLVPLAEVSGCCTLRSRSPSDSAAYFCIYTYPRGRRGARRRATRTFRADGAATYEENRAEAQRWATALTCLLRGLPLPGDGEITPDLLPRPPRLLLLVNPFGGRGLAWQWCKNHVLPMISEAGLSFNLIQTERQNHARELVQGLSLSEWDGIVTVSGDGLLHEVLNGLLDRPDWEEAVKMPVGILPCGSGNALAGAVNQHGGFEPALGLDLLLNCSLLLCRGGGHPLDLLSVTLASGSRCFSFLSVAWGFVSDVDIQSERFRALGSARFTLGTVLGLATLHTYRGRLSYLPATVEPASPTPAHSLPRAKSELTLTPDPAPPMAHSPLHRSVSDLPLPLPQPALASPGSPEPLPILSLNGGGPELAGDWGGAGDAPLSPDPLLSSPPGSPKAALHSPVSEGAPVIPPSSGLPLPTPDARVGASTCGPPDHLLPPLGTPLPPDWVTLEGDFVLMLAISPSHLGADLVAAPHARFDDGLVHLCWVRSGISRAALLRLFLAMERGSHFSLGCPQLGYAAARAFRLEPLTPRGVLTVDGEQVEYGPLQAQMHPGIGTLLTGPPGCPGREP
# [3] = molecular target: T1, Sphingosine kinase 2 (Homo sapiens); conditions: at 1 µM
# [4] = molecular target: Casein kinase II subunit alpha (Homo sapiens) (UniProt P68400); conditions: at 0.1 µM
# [5] = molecular target: Casein kinase II subunit alpha (Homo sapiens) (UniProt P68400); conditions: at 1 µM
# [6] = molecular target: T2, Inhibitor of nuclear factor kappa-B kinase subunit alpha (Homo sapiens) (UniProt O15111); conditions: at 0.1 µM
# T2 sequence (whole entry): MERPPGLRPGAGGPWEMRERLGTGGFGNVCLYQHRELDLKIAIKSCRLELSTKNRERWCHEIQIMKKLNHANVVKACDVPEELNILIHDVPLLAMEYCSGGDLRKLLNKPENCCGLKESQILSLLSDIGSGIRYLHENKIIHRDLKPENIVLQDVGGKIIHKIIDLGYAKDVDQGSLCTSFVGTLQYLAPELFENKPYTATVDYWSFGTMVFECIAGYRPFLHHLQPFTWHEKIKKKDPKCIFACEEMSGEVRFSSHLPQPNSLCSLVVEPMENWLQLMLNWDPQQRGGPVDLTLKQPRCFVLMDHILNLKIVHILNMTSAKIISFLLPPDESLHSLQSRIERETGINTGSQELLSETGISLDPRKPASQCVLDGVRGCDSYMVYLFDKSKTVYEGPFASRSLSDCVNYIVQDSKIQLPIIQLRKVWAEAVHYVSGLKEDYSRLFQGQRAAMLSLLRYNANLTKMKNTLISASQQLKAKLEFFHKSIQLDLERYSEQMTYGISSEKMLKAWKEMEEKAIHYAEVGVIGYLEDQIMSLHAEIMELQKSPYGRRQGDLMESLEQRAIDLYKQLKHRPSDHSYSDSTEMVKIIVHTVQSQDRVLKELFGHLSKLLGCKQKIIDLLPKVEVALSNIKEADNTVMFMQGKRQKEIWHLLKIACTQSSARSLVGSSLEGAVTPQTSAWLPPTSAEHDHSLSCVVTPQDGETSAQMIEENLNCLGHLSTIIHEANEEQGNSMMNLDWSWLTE
# [7] = molecular target: T2, Inhibitor of nuclear factor kappa-B kinase subunit alpha (Homo sapiens); conditions: at 1 µM
# [8] = molecular target: T3, Inhibitor of nuclear factor kappa-B kinase subunit beta (Homo sapiens) (UniProt O14920); conditions: at 0.1 µM
# T3 sequence (whole entry): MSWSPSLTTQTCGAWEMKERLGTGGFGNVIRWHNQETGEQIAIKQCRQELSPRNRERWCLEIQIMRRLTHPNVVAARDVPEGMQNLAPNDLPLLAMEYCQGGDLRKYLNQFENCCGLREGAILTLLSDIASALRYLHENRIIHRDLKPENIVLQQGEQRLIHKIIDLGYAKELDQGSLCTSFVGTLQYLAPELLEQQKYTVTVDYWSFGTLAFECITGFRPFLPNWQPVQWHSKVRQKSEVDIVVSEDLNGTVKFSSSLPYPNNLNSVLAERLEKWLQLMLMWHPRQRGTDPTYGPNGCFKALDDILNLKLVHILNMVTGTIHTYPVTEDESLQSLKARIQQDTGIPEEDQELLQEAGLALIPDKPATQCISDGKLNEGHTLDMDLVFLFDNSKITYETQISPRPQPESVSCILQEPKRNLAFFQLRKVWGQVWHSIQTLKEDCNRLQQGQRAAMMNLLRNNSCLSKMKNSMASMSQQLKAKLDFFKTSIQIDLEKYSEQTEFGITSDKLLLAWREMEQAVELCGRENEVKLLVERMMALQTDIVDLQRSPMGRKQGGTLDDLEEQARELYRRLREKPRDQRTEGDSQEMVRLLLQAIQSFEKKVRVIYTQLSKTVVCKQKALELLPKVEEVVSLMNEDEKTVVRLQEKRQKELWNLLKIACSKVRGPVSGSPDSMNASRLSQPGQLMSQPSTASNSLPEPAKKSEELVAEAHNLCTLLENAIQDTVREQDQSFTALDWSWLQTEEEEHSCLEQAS
# [9] = molecular target: T3, Inhibitor of nuclear factor kappa-B kinase subunit beta (Homo sapiens); conditions: at 1 µM
# [10] = molecular target: T4, Inhibitor of nuclear factor kappa-B kinase subunit epsilon (Homo sapiens) (UniProt Q14164); conditions: at 0.1 µM
# T4 sequence (whole entry): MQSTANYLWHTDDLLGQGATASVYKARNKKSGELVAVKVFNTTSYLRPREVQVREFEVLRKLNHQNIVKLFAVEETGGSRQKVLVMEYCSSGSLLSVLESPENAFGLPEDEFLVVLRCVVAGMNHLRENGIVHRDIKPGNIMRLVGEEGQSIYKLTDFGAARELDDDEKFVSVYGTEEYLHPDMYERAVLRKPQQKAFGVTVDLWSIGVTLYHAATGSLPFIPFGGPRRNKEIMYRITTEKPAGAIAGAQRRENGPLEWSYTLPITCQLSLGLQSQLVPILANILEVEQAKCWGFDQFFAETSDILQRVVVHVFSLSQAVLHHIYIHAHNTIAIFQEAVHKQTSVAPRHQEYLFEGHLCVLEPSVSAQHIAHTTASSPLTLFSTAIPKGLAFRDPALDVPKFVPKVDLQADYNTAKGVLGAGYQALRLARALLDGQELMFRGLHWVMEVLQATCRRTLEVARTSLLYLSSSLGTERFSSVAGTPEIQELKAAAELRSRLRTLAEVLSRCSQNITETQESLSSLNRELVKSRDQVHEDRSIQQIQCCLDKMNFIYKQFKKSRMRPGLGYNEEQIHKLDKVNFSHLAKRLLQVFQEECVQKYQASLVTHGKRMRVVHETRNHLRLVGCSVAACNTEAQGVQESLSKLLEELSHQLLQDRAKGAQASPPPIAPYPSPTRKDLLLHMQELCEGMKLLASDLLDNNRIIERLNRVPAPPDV
# [11] = molecular target: T4, Inhibitor of nuclear factor kappa-B kinase subunit epsilon (Homo sapiens); conditions: at 1 µM
# [12] = molecular target: T5, Serine/threonine-protein kinase Nek1 (Homo sapiens) (UniProt Q96PY6); conditions: at 0.1 µM
# T5 sequence (whole entry): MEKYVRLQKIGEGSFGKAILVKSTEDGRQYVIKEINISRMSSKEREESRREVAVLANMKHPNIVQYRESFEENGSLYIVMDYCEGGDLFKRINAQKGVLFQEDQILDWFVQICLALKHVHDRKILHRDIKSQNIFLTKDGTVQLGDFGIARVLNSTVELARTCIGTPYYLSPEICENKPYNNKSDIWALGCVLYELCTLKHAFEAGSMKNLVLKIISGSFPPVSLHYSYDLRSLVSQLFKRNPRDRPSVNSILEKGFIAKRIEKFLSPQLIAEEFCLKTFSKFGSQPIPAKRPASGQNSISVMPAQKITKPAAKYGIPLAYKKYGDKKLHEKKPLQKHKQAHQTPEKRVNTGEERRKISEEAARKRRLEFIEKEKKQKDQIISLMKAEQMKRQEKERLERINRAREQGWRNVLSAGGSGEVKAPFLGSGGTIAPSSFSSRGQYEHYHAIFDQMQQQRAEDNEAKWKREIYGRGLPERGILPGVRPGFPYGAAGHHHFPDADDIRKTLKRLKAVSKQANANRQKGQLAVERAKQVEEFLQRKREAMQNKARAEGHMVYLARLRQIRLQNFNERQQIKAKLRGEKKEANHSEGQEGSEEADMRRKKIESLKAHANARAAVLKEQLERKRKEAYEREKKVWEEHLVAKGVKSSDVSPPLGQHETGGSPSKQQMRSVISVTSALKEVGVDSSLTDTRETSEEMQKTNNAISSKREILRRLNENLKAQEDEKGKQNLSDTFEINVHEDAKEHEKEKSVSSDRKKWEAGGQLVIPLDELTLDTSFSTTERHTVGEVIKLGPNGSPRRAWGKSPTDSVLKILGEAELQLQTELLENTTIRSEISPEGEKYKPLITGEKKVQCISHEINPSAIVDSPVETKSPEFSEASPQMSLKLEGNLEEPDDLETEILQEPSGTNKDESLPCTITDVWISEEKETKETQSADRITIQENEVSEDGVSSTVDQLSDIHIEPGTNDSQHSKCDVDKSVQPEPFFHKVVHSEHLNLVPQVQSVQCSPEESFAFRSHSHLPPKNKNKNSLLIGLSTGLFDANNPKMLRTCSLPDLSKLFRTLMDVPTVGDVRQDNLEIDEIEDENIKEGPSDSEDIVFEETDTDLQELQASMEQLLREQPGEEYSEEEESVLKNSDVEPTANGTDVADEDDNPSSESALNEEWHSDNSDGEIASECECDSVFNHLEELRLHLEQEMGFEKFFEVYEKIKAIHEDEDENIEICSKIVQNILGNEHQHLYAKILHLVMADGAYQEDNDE
# [13] = molecular target: T5, Serine/threonine-protein kinase Nek1 (Homo sapiens); conditions: at 1 µM
# [14] = molecular target: T6, Serine/threonine-protein kinase Nek2 (Homo sapiens) (UniProt P51955); conditions: at 0.1 µM
# T6 sequence (whole entry): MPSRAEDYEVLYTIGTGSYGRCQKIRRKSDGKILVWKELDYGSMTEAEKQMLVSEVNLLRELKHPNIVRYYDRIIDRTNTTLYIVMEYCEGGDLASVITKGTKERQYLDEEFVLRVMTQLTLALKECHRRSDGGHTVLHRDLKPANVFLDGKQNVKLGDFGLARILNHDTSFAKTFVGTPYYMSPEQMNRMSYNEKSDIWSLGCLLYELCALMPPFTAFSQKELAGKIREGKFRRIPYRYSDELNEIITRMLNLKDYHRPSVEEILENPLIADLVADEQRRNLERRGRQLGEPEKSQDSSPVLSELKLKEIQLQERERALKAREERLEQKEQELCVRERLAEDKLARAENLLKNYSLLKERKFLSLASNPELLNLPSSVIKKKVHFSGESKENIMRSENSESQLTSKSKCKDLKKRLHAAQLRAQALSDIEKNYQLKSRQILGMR
# [15] = molecular target: T6, Serine/threonine-protein kinase Nek2 (Homo sapiens); conditions: at 1 µM
# [16] = molecular target: Serine/threonine-protein kinase Nek6 (Homo sapiens) (UniProt Q9HC98); conditions: at 0.1 µM
# [17] = molecular target: Serine/threonine-protein kinase Nek6 (Homo sapiens) (UniProt Q9HC98); conditions: at 1 µM
# [18] = molecular target: Serine/threonine-protein kinase Nek7 (Homo sapiens) (UniProt Q8TDX7); conditions: at 0.1 µM
# [19] = molecular target: Serine/threonine-protein kinase Nek7 (Homo sapiens) (UniProt Q8TDX7); conditions: at 1 µM
# [20] = molecular target: T7, Serine/threonine-protein kinase Nek9 (Homo sapiens) (UniProt Q8TD19); conditions: at 0.1 µM;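 further: reported value is the mean percent inhibition of NEK9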
# T7 sequence (whole entry): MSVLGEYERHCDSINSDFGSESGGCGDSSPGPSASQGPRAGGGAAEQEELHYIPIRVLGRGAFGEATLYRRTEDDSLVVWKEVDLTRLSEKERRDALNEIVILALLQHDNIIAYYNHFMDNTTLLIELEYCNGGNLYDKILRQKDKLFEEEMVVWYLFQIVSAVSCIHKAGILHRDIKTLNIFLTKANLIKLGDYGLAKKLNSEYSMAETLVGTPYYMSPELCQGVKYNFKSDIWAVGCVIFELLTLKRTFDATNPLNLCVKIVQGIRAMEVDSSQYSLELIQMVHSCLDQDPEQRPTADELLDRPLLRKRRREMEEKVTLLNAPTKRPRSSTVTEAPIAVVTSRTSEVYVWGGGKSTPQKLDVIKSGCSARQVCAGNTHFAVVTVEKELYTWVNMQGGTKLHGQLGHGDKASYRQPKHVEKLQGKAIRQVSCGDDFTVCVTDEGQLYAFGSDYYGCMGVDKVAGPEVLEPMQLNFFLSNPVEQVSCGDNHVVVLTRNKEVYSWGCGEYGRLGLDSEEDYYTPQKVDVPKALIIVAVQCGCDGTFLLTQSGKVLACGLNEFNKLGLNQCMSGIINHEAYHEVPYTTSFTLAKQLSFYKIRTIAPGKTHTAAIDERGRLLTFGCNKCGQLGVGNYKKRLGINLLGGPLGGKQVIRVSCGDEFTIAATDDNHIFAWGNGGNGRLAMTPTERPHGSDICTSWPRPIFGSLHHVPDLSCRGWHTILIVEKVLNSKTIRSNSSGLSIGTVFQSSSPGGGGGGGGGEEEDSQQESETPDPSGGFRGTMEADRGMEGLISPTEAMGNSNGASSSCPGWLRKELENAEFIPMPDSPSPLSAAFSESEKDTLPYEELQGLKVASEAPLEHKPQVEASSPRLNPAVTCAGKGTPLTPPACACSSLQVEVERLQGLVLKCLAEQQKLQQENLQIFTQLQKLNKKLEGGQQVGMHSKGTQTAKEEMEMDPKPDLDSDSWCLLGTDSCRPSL
# Serine/threonine-protein kinase Nek6 (Homo sapiens), sequence (Q9HC98 whole entry): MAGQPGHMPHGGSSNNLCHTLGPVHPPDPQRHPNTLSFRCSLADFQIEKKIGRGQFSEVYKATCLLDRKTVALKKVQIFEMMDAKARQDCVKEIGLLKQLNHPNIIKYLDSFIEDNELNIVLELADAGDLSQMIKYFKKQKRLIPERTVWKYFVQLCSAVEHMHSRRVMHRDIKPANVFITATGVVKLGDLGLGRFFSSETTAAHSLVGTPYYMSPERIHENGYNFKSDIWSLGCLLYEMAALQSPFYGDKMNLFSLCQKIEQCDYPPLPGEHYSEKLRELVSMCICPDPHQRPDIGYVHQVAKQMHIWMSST
# Serine/threonine-protein kinase Nek7 (Homo sapiens), sequence (Q8TDX7 whole entry, looked up): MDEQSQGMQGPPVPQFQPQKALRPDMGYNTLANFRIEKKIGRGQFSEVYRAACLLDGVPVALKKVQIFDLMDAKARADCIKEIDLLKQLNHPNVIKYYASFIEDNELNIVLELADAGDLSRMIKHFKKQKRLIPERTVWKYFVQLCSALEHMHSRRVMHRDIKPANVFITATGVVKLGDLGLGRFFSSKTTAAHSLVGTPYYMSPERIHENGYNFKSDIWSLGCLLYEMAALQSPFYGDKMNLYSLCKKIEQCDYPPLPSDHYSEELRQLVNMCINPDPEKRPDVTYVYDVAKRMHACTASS
# Casein kinase II subunit alpha (Homo sapiens), sequence (P68400 whole entry, looked up): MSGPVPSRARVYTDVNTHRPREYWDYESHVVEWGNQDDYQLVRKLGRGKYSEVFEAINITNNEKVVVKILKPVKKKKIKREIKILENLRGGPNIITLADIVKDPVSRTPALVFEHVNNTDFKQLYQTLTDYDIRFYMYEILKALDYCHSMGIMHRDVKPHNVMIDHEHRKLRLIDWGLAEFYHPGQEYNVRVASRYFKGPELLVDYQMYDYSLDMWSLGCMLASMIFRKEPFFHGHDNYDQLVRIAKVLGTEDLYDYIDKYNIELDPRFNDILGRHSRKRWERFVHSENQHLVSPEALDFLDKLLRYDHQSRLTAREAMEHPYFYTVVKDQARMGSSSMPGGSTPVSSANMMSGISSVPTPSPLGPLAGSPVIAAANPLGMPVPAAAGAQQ
# Sphingosine kinase 1 (Homo sapiens), sequence (Q9NYA1 whole entry): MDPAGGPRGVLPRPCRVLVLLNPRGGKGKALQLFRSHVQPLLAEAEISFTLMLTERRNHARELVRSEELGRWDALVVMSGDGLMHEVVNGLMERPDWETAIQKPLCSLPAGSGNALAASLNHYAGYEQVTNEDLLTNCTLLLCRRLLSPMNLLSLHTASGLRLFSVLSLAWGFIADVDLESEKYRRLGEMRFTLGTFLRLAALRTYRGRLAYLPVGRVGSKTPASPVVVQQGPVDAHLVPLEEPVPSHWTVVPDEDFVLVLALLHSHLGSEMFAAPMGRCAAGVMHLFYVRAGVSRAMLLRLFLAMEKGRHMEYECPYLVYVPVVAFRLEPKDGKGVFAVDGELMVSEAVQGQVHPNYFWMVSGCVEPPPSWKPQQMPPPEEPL
compound,measurement,setting,value
c1cnn2ncc(-c3ccnc(Nc4ccc5c(c4)OCCO5)n3)c2c1,inhibition,[1],-1.74%
same,inhibition,[2],2.07%
same,inhibition,[3],0.2%
same,inhibition,[4],13.2%
same,inhibition,[5],47.5%
same,inhibition,[6],14.7%
same,inhibition,[7],60.5%
same,inhibition,[8],8.92%
same,inhibition,[9],30%
same,inhibition,[10],6.75%
same,inhibition,[11],20.5%
same,inhibition,[12],4.85%
same,inhibition,[13],20.4%
same,inhibition,[14],4.88%
same,inhibition,[15],15.4%
same,inhibition,[16],3.89%
same,inhibition,[17],4.5%
same,inhibition,[18],3.53%
same,inhibition,[19],6.49%
same,inhibition,[20],16.2%
